{"source": "the supplement of paper PMC9844399", "note": "Where a name gives a salt, the structure may show the parent alone.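 Note: High-content confocal imaging of branched-DNA amplified FISH in 384-well plates, Hoechst-defined nuclei, score is well value minus plate DMSO median over DMSO robust SD, four wells per compound.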"}
{"system": "HeLa", "test": "MALAT1 nuclear FISH intensity, robust Z-score vs DMSO; higher = more nuclear MALAT1 lncRNA, active = -3 or less", "conditions": "10 µM; 6 h"}
{"smiles": "CN/C(=N\\CCSCc1nc[nH]c1C)NC#N", "note": "[Cimetidine]", "MALAT1 nuclear FISH intensity": "-1.02 (inactive)"}
{"smiles": "C[C@]12CC[C@@H]3c4ccc(O)cc4CC[C@H]3[C@@H]1CC[C@@H]2O", "note": "[Estradiol]", "MALAT1 nuclear FISH intensity": "-0.859 (inactive)"}
{"smiles": "CN(C)CCOC(c1ccc(Cl)cc1)c1ccccn1", "note": "(centres undefined) [Carbinoxamine Maleate]", "MALAT1 nuclear FISH intensity": "0.56 (inactive)"}
{"smiles": "Cc1nc(Nc2ncc(C(=O)Nc3c(C)cccc3Cl)s2)cc(N2CCN(CCO)CC2)n1", "note": "[Dasatinib]", "MALAT1 nuclear FISH intensity": "-3.35 (active)"}
{"smiles": "CC1=C(C(=O)O)N2C(=O)[C@@H](NC(=O)[C@H](N)c3ccccc3)[C@H]2SC1", "note": "[Cephalexin Monohydrate]", "MALAT1 nuclear FISH intensity": "0.399 (inactive)"}
{"smiles": "COc1ccc(-n2c(SCCCN3C(=O)c4cccc5cccc(c45)C3=O)nnc2-c2ccncc2)cc1", "MALAT1 nuclear FISH intensity": "-0.954 (inactive)"}
{"smiles": "OC[C@@H](O)[C@@H](O)[C@H](O)[C@@H](O)CO", "note": "[Sorbitol]", "MALAT1 nuclear FISH intensity": "0.67 (inactive)"}
{"smiles": "CCOC(=O)C1=C(C)NC(=S)NC1c1cccc(O)c1", "note": "(centres undefined) [Monastrol]", "MALAT1 nuclear FISH intensity": "-2.86 (inactive)"}
{"smiles": "NCCS", "MALAT1 nuclear FISH intensity": "-1.17 (inactive)"}
{"smiles": "COCc1nc2c([nH]1)c(=O)n(C)c(=O)n2CC(C)C", "note": "[8-methoxymethyl-IBMX]", "MALAT1 nuclear FISH intensity": "-0.0882 (inactive)"}
{"smiles": "NC(=O)N1c2ccccc2CC(=O)c2ccccc21", "note": "[Oxcarbazepine]", "MALAT1 nuclear FISH intensity": "0.499 (inactive)"}
{"smiles": "CO[C@H]1C[C@@H]2CC[C@@H](C)[C@@](O)(O2)C(=O)C(=O)N2CCCC[C@H]2C(=O)O[C@H]([C@H](C)C[C@@H]2CC[C@@H](OC(=O)C(C)(CO)CO)[C@H](OC)C2)CC(=O)[C@H](C)/C=C(\\C)[C@@H](O)[C@@H](OC)C(=O)[C@H](C)C[C@H](C)/C=C/C=C/C=C/1C", "note": "[Temsirolimus]", "MALAT1 nuclear FISH intensity": "1.29 (inactive)"}
{"smiles": "O=C(O)c1cccnc1Nc1cccc(C(F)(F)F)c1", "note": "[Niflumic acid]", "MALAT1 nuclear FISH intensity": "-0.0939 (inactive)"}
{"smiles": "CCCC(CCC)C(=O)O", "note": "[Sodium Valproate]", "MALAT1 nuclear FISH intensity": "-0.236 (inactive)"}
{"smiles": "CSc1ccc2c(c1)N(CCC1CCCCN1C)c1ccccc1S2", "note": "(centres undefined)", "MALAT1 nuclear FISH intensity": "1.31 (inactive)"}
{"smiles": "COc1ccc(-c2ccc3c(N4CCOCC4)nc(N4C[C@@H](C)O[C@@H](C)C4)nc3n2)cc1CO", "MALAT1 nuclear FISH intensity": "0.0768 (inactive)"}
{"smiles": "OC[C@@H](O)[C@@H](O)[C@H](O)[C@H](O)CO", "note": "[Mannitol]", "MALAT1 nuclear FISH intensity": "0.661 (inactive)"}
{"smiles": "CC(S)C(=O)NCC(=O)O", "note": "(centres undefined) [Tiopronin]", "MALAT1 nuclear FISH intensity": "1.65 (inactive)"}
{"smiles": "C[C@]12CCC3=C4CCC(=O)C=C4CC[C@H]3[C@@H]1CC[C@@]2(O)CC#N", "note": "[Dienogest]", "MALAT1 nuclear FISH intensity": "1.46 (inactive)"}
{"smiles": "CCCCc1nc(Cl)c(CO)n1Cc1ccc(-c2ccccc2-c2nnn[nH]2)cc1", "note": "[Losartan potassium]", "MALAT1 nuclear FISH intensity": "-1.57 (inactive)"}
{"smiles": "Cc1ccc(S(=O)(=O)N[C@@H](Cc2ccccc2)C(=O)CCl)cc1", "note": "[Tosyl-Phe-CMK (TPCK)]", "MALAT1 nuclear FISH intensity": "2.74 (inactive)"}
{"smiles": "Nc1nc(Cl)nc2c1ncn2[C@@H]1O[C@H](CO)[C@@H](O)[C@@H]1F", "note": "[Clofarabine]", "MALAT1 nuclear FISH intensity": "0.00504 (inactive)"}
{"smiles": "CCCCCCCCCCCCC/C=C/[C@@H](O)[C@H](CO)NC(C)=O", "note": "[C2 Ceramide]", "MALAT1 nuclear FISH intensity": "0.202 (inactive)"}
{"smiles": "NC(=O)c1ccc(-c2nc(-c3ccccn3)c(-c3ccc4c(c3)OCO4)[nH]2)cc1", "MALAT1 nuclear FISH intensity": "0.3 (inactive)"}
{"smiles": "CC(C)/N=c1\\cc2n(-c3ccc(Cl)cc3)c3ccccc3nc-2cc1Nc1ccc(Cl)cc1", "note": "[Clofazimine]", "MALAT1 nuclear FISH intensity": "-0.504 (inactive)"}
{"smiles": "CC(C)COCC(CN(Cc1ccccc1)c1ccccc1)N1CCCC1", "note": "(centres undefined)", "MALAT1 nuclear FISH intensity": "-0.503 (inactive)"}
{"smiles": "CCc1cccc2c3c([nH]c12)C(CC)(CC(=O)O)OCC3", "note": "(centres undefined) [Etodolac]", "MALAT1 nuclear FISH intensity": "-0.647 (inactive)"}
{"smiles": "NC(=S)c1ccccc1", "note": "[Thiobenzamide]", "MALAT1 nuclear FISH intensity": "-1.8 (inactive)"}
{"smiles": "NC(=O)Cc1cccc(C(=O)c2ccccc2)c1N", "note": "[Nepafenac]", "MALAT1 nuclear FISH intensity": "-0.52 (inactive)"}
{"smiles": "CC(C)NNC(=O)c1ccncc1", "note": "[Iproniazid Phosphate]", "MALAT1 nuclear FISH intensity": "0.405 (inactive)"}
{"smiles": "CCCCCCCC/C=C\\C/C=C\\C/C=C\\CCCC(=O)O", "note": "[Mead acid (20:3 n-9)]", "MALAT1 nuclear FISH intensity": "0.854 (inactive)"}
{"smiles": "CCCCCCCCCCCCC/C=C/[C@@H](O)[C@H](CO)NC(=O)CCCCCCCCCCCCCCC", "note": "[C16 Ceramide]", "MALAT1 nuclear FISH intensity": "0.493 (inactive)"}
{"smiles": "Nc1ccc2c3c(cccc13)C(=O)NC2=O", "note": "[4-Amino-1,8-naphthalimide]", "MALAT1 nuclear FISH intensity": "-1.23 (inactive)"}
{"smiles": "Oc1cc2c(cc1O)CN(C(=S)NCCc1ccc(Cl)cc1)CCC2", "note": "[Capsazepine]", "MALAT1 nuclear FISH intensity": "0.801 (inactive)"}
